ASM inhibitor: Inhibitors of Secretory Acid Sphingomyelinase (S-ASM): qHTS; Sphingomyelin phosphodiesterase (Homo sapiens), P17405; placental ASM, HMU-PC fluorogenic substrate, 60 min; Potency, µM (top dose mostly 57.5 µM), for inactives: at the highest dose activity change, negative = inhibition, most hits filed as inhibitors; hit rate 0.006% among 340,000; further: potency means the concentration at half of the fitted maximal effect
Target sequence (P17405 47-631 limits assumed): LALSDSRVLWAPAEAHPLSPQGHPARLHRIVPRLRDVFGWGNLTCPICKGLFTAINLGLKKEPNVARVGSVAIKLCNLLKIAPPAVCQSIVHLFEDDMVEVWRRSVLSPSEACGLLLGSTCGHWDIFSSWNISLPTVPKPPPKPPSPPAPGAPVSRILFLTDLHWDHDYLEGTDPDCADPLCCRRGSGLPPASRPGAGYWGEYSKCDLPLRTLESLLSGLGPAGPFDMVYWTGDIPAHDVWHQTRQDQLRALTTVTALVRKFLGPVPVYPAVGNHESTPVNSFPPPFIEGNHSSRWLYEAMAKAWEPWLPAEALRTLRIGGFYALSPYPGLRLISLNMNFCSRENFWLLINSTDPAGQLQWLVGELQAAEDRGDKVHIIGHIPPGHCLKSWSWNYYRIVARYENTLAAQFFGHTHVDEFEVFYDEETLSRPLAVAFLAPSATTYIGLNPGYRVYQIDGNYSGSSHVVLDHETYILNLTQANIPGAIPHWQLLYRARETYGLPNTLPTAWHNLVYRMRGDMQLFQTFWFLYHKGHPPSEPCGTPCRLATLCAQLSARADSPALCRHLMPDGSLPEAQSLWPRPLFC
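qHTS format. ASM enzyme prepared from human placenta hydrolyses the fluorogenic substrate HMU-PC0 (9 uM final) over 60 min at 37 °C after a 10 min compound preincubation.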
DT40 TDP1 CPT: qHTS for Inhibitors of human tyrosyl-DNA phosphodiesterase 1 (TDP1): qHTS in cells in presence of CPT; chicken DT40 Tdp1-/-;hTDP1 cells + 20 nM CPT, ATP luminescence, 48 h; Potency, µM (top dose mostly 46.2 µM), inactives show at the top dose activity change, negative = growth inhibition, hits mostly inhibitors; hit rate 12% among 420,000; AID 686979, 2013; further: potency means the concentration at half of the fitted maximal effect; on the % scale 0 is the no-effect control and ±100 the full control effect; nearly all actives have a fitted effect of over 55% in size
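Chicken DT40 Tdp1-/- cells complemented with human TDP1, 400 cells/well, exposed to compounds plus 20 nM camptothecin for at least 48 h at 37 C; viability read as ATP content by CellTiter-Glo luminescence.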
DT40 TDP1 no CPT: qHTS for Inhibitors of human tyrosyl-DNA phosphodiesterase 1 (TDP1): qHTS in cells in absence of CPT; DT40 Tdp1-/- hTDP1 cells, no CPT, ATP luminescence, 48 h; Potency, µM (doses to about 46.2 µM), inactives show at the highest dose activity change, negative = growth inhibition, most hits filed as inhibitors; hit rate 15% among 420,000; AID 686978, 2013; further: potency means the concentration at half of the fitted maximal effect; on the % scale 0 is the no-effect control and ±100 the full control effect; nearly all actives have a fitted effect of over 55% in size
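Chicken DT40 Tdp1-/- cells stably complemented with human TDP1 were seeded at 400 cells/well with DMSO in place of 20 nM camptothecin. After compound pinning, cells grew at least 48 hr at 37 °C; viability read by CellTiter-Glo luminescence.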
TGFb SMAD3 inh: qHTS for Inhibitors of TGF-b | Potency, µM (highest dose often 46.1 µM), inactives show at the highest dose activity, negative = inhibition, most hits filed as inhibitors | hit rate 1.2% among 410,000 | AID 588855, 2011 | HepG2 CAGA-GFP TGF-b/SMAD3 reporter, GFP fluorescence, 18 h; TGF-beta stimulated, 500 pg/mL final; further: potency means the concentration at half of the fitted maximal effect; on the % scale 0 is the no-effect control and ±100 the full control effect; nearly all actives have a fitted effect of over 65% in size
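Inhibition of TGF-beta-driven CAGA-GFP reporter expression in HEPG2 cells is measured by cellular GFP fluorescence after 18 h stimulation with 500 pg/mL recombinant TGF-beta in 1% FBS medium at 37 degrees C.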
IL-1B inflam inh: qHTS for Inhibitors of Inflammasome Signaling: IL-1-beta AlphaLISA Primary Screen; THP-1 LPS/ATP IL-1B secretion, AlphaLISA, 16 h; active compounds read low; activity change, % at 57.5 µM; AID 743279, 2014; hit rate 4.7% among 360,000; in the data active means activity change below about -50%; inconclusive means mostly about -30% to -49%; further: on the % scale 0 is the no-effect control and ±100 the full control effect
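Secreted IL-1B measured by AlphaLISA bead assay after 16 h compound exposure of THP-1 cells; compounds (final up to 57.5 uM) added 1 h before LPS (250 ng/mL) and ATP (1.25 mM) stimulation; lower signal means less secretion.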
HepG2 tox: qHTS for Inhibitors of TGF-b: Cytotox Counterscreen; Potency, µM (doses to about 46.1 µM), for inactives: at the highest dose activity change, negative = cytotoxicity, usual class: cytotoxic; HepG2 CAGA-GFP viability, ATP luminescence, 18 h; hit rate 0.76% among 410,000; AID 588856, 2011; further: potency means the concentration at half of the fitted maximal effect
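CellTiter-Glo luminescence gave cytotoxicity after 18 hours at 37 degrees C. The cells were HepG2 CAGA-GFP in 1% FBS DMEM, stimulated with 500 pg/mL TGF-beta after compound addition. %Activity was normalised to no-cell wells (complete cell-killing) and DMSO (no toxicity), and curves were fitted and classified.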
Active calls of the source: *; ? = inconclusive; / = not tested or not shown; [ ] = another dose, or the depositor's remark. An excerpt weighted towards active compounds, which were near 19% of everything screened. Unless noted, the call rests on the fitted dose curve; in most records, active means well fitted curve in the direction sought with a large enough effect; inconclusive means small, poorly fitted or top-dose-only effect, or another doubt; inactive means no such curve, though single readings can be large; an effect the other way counts as inactive or inconclusive.

SMILES | ASM inhibitor | DT40 TDP1 CPT | DT40 TDP1 no CPT | TGFb SMAD3 inh | IL-1B inflam inh | HepG2 tox
C[C@@H]1CCCCO[C@@H](CN(C)C(=O)Nc2ccccc2)[C@@H](C)CN([C@H](C)CO)C(=O)c2cc(N(C)C)ccc2O1 | / | -26% | ? | 24% | 20 | -18%
CC1(C)N=C(N)N=C(N)N1c1cccc(CN)c1 | 0% | -25% | ? | -2% | -2 | 10%
COc1ccccc1NC(=O)Cc1ccsc1 | 4% | -12% | -5% | -2% | 34 | 1%
O=C(c1c(F)cccc1F)N(Cc1ccccn1)C1CCCC1 | 1% | 18µM* | 4.6µM* | -24% | 5 | -14%
CCN(CC)S(=O)(=O)c1cc(NC(=O)CN2CCN(c3ccccn3)CC2)ccc1C | -1% | 13µM* | 23µM* | -6% | 21 | 4%
O=[N+]([O-])c1cccnc1Sc1ccc(F)cc1 | -1% | -2% | -18% | -13% | -12 | 7.1µM*
O=C(NC1CCCCC1)c1ccc(Cn2c(SCc3ccc(F)cc3)nc3cccnc32)cc1 | / | -9% | -10% | -25% | / | -23%
Cc1ccc(NC(=O)c2ccc(Cl)c(S(=O)(=O)N3CCc4ccccc43)c2)nc1 | 1% | ? | 26µM* | -25% | -16 | -9%
C=C(Br)COC(c1ccco1)[C@H](Cc1ccccc1)NC(=O)OC(C)(C)C (stereo not given in full) | / | ? | 11µM* | ? | / | -28%
COc1ccc(NS(=O)(=O)c2cc(NC(=O)c3cnc(C)cn3)ccc2N2CCCC2)cc1 | -14% | -24% | ? | -1% | -1 | 6%
c1ccc(CSc2nnc(-c3ccco3)n2Cc2ccco2)cc1 | -1% | ? | 23µM* | -14% | 4 | 3%
Cc1ccc(Cl)cc1-n1ncc2c(NCc3ccc(F)cc3)ncnc21 | / | ? | ? | ? | / | -43%
NC(=O)c1cccc(-c2ccnc3c2CC(C(=O)NCc2ccco2)O3)c1 (stereo not given) | / | 3.7µM* | 2.9µM* | 9% | 58 | 2%
O=C(O)CSc1nnc(-c2cccs2)n1-c1ccc(Cl)cc1 | 4% | ? | 29µM* | 17% | -7 | 4%
Nc1ccc(Oc2ccc3nc(-c4ccccc4)c(-c4ccc([N+](=O)[O-])cc4)nc3c2)cc1 | -4% | 16µM* | ? | ? | 0 | 3%
Cc1ccc(S(=O)(=O)c2nnn3c2nc(N2CCC(C)CC2)c2cc(Cl)ccc23)cc1C | / | ? | 21µM* | 0% | / | 1%
Cc1nn(CCC(=O)N2CCN(c3ccccc3)CC2)c(C)c1S(=O)(=O)N1CCCC1 | / | 18µM* | ? | -12% | / | -1%
Cc1nc2nc(SCc3c(F)cccc3Cl)nn2c(C)c1Cc1ccccc1 | / | 13µM* | 8.2µM* | ? | / | -26%
COc1ccc(S(=O)(=O)N(Cc2cc3cc(C)ccc3[nH]c2=O)CC2CCCO2)cc1 (stereo not given) | -1% | ? | 21µM* | -17% | -16 | -21%
COC(=O)/C(=C1\OC(=O)C(c2ccccc2)C1=O)c1ccccc1 (stereo not given) | / | 0% | -1% | / | / | /
COc1ccccc1N(CC(=O)Nc1ccccc1)S(=O)(=O)c1cccs1 | -1% | -23% | ? | -2% | -5 | -17%
CC(C(=O)NCC1CCCCC1)N1CCN(S(=O)(=O)c2cccs2)CC1 (stereo not given) | -1% | ? | ? | -7% | -4 | 0%
COc1ccc(Nc2nc(N)c([N+](=O)[O-])c(NC3CCCCC3)n2)cc1 | ? | 16µM* | ? | ? | -95* | 22µM*
Cc1ccccc1-n1ncc2c(SCC(=O)NC3CCCC3)ncnc21 | -3% | 21µM* | 7.3µM* | ? | -71* | -2%
COc1cc(OC)c(NC(=O)N2CCCn3nc(C)cc32)cc1Cl | / | 2% | -29% | 10% | / | 3%
SMILES | ASM inhibitor | DT40 TDP1 CPT | DT40 TDP1 no CPT | TGFb SMAD3 inh | IL-1B inflam inh | HepG2 tox
Cc1cc(C(=O)Nc2ccccc2C(=O)O)oc1C | 0% | -3% | -24% | 3% | 4 | -2%
CCC1=NN(C(=O)CCc2ccccc2)C(O)(C(F)(F)F)C1 (stereo not given) | -2% | 1% | -16% | 3% | 0 | 8%
O=C(N/N=C/c1ccccc1C(=O)O)c1ccc(COc2cccc3cccnc23)cc1 | 3% | -5% | -4% | 5% | 0 | 3%
COc1ccc(CNC(=S)Nc2ccc(Br)cc2)cc1 | -1% | ? | 18µM* | ? | 21 | -22%
CN1CCN(NC(=O)Nc2ccc(Br)cc2Cl)CC1 | 6% | -8% | -4% | 0% | -50* | -22%
CCOc1ccc(C(=O)N(CC(=O)Nc2cccc(C)c2C)CC2CCCO2)cc1OC (stereo not given) | 0% | ? | -27% | 9% | -3 | 13%
Cc1ccc(-c2noc(N=O)c2NO)cc1 | 45% | 21µM* | 23µM* | ? | -96* | -39%
CCCCCc1ccc(OCCC[n+]2ccccc2)c(CCCCC)c1 | -24% | 0.65µM* | 1µM* | ? | -94* | -114%
CCOC(=O)C1CCCN(C(=O)Cn2cnc3sc(C)c(S(=O)(=O)N4CCOCC4)c3c2=O)C1 (stereo not given) | 27% | 0% | -9% | 2% | -53* | 1%
CCc1nnc(N/N=C/c2c(Cl)cccc2Cl)n1N | 1% | -16% | -5% | ? | 14 | -100%
COc1ccc(SC[C@H](C)CN2CC[C@H](C)CCC2=O)cc1 | -2% | ? | ? | -22% | -13 | -22%
COc1ccc(C(=O)N(C)CCCC2CCCC2)cc1OC1CCN(C(C)C)CC1 | 1% | ? | ? | ? | ? | -30%
